Measurements: PubChem BioAssay (NCI)
The panel holds about 83,000 compounds, 20% with a hit somewhere; the sample as a whole holds those more often.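 Percent growth is the endpoint: 0 to 100 indicates growth inhibition (40 means 60% inhibition), 0 means no net growth, and negative values indicate cell death.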 Values without a mark were called inactive. Active and inactive are the calls of the source. How the source made its calls: active means growth percent below 10; inactive means the rest.

Assays:
Assay in all cases: NCI-60 one-dose screen, 48 h (100 = growth as untreated, 0 = no growth, -100 = all killed)
Details in all cases: 10 µM unless noted
[1] = test system: NCI-H23 lung
[2] = test system: NCI-H226 lung
[3] = test system: NCI-H322M lung
[4] = test system: HOP-62 NSCLC
[5] = test system: NCI-H460 lung
[6] = test system: HOP-92 NSCLC
[7] = test system: NCI-H522 lung
[8] = test system: A549/ATCC NSCLC
[9] = test system: 786-0 renal
[10] = test system: COLO 205 colon

SMILES | growth [1] | growth [2] | growth [3] | growth [4] | growth [5] | growth [6] | growth [7] | growth [8] | growth [9] | growth [10]
COC(=O)c1c2c(c(C)[n+]([O-])c1C)C(=O)C(NCc1cccc(Cl)c1)=CC2=O | 14.7% | 79.8% | 1.86% (active) | 41.6% | 10.1% | 38% | -10.4% (active) | 6.34% (active) | 39.5% | -50.3% (active)
COC(=O)/C=C1/SC(=Nc2ccc([N+](=O)[O-])cc2)N(CCc2c[nH]c3ccc(O)cc23)C1=O | 64.9% | 86.1% | 87.5% | 27.5% | 17.4% | 27.3% | 57.4% | 69.3% | 44.2% | 78.1%
CCOC(=O)c1cnc2c(N=Nc3ccc(OC)cc3)c(N)nn2c1N | 98.8% | 99.7% | 97.9% | 104% | 103% | 113% | 86.8% | 95% | 104% | 106%
C=Cc1cnc(Nc2ccc(OC)cc2)nc1NCCCNC(=O)C1CCC1 | 45.2% | 46.5% | 68.8% | 40.7% | 34.5% | 55.4% | 47.9% | 32.4% | 44.3% | 44.8%
C=C(C)[C@@H]1CC[C@]2(C)[C@H](CC=C3[C@@H]4CC(C)(C)CC[C@]4(CO)CC[C@]32C)[C@@]1(C)CCCN | 68.7% | 95.9% | 54.6% | 63.9% | -93.2% (active) | 42.5% | -40.1% (active) | -71% (active) | 32.6% | -56.8% (active)
COc1cc(OC)cc(-c2ccc(-c3ccc(C(=N)N)o3)o2)c1 | 76.6% | 84.8% | 71.2% | 81.4% | 6.91% (active) | 69.2% | 57.6% | 47.1% | 69% | -61.5% (active)
CNC(=O)c1ccccc1Nc1nc(Nc2cc(OC)c(OC)c(OC)c2)ncc1Br | -45.2% (active) | 10.1% | -23.2% (active) | -32.8% (active) | -36.9% (active) | 53.6% | -49.8% (active) | -10.4% (active) | -18.1% (active) | -71.3% (active)
Cc1ccc(C=C2C(=O)NC(=O)NC2=O)cc1 | 102% | 105% | 110% | 92.1% | 108% | 110% | 85.9% | 87.8% | 107% | 98.3%
CSC(SC)=C(C#N)c1nc2ccccc2s1 | 58.3% | 59% | 79.4% | 72.5% | 57.7% | -12.8% (active) | 6.27% (active) | 74.8% | 61.8% | 112%
O=C(C1=Cc2cc3ccccc3n2Cc2cnnn21)c1ccc(O)cc1 | 75.6% | 85.1% | 89.4% | 55.7% | 27.8% | 84.4% | 36.7% | 50.7% | 81.8% | 75.5%
COC(=O)C(Cc1ccccc1)NC(=O)c1ccc(NC(=O)c2[nH]c(C)c(Cl)c2Cl)c(OC(C)C)c1 (stereo not given) | 70% | 88.6% | 102% | 90.3% | 6.05% (active) | 101% | 93.9% | 6.57% (active) | 39.5% | 102%
CCOC(=O)C(Cc1ccc(OC)cc1)C(=O)OCC | 17.6% | 65.9% | 36.3% | 52.8% | 30.4% | -1.28% (active) | 25% | 51.7% | 39.3% | 71.6%
CCN(CC)c1ccc(/C=N/NC(=O)Cc2ccc(Nc3ccnc(C(F)(F)F)c3)cc2)c(O)c1 | 19.1% | 19.4% | 25.9% | 24.5% | 8.96% (active) | 54.1% | 33.9% | 23.4% | 1.44% (active) | 64.9%
CC[C@]12C=CCN3CC[C@@]4(c5ccc(OC)cc5N(C)[C@H]4[C@@](O)(C(=O)OC)[C@@H]1OC(=O)CCC[P+](c1ccccc1)(c1ccccc1)c1ccccc1)[C@@H]32 | -8.66% (active) | 14% | 35.6% | 2.56% (active) | 6.11% (active) | -40% (active) | -35.4% (active) | 13.4% | 20.6% | -87.9% (active)
O=C(N/N=C\c1ccccc1S(=O)(=O)O)N/N=C/c1ccccc1S(=O)(=O)O | 102% | 105% | 99.3% | 101% | 98.5% | 96.8% | 98.5% | 97.9% | 95% | 106%
CN(CCCNC(=O)CCOCCOCCOCCNC(=O)Cc1ccc2ccc3cccc4ccc1c2c34)CCCNc1cc(-c2ccc3ccccc3c2)nc2ccccc12 | -82.9% (active) | -47.1% (active) | -88.4% (active) | -90.4% (active) | -82.6% (active) |  | -59% (active) | -33.9% (active) | -85.6% (active) | -87.7% (active)
CN(C)CCN1C(=O)c2cccc3c(/C=C/CN4C(=O)c5cccc6cccc(c56)C4=O)ccc(c23)C1=O | 93.8% | 98.7% | 84.3% | 88.9% | 93.7% |  | 101% | 85.3% | -84.5% (active) | 82.1%
CCCCNC(=O)Oc1ccc(/C(=C(/C)Cc2ccc(OC)cc2)c2ccc(OCCN3CCCCC3)cc2)cc1 | 81.6% | 90.5% | 92% | 84.1% | 33.6% |  | 81.2% | 61% | 66.7% | 34.9%
O=C(Oc1ccc(CCl)cc1)c1ccccc1 | -72.6% (active) | -97.8% (active) | -91.4% (active) | -79.2% (active) | -47.5% (active) | -89.7% (active) | -65.7% (active) | -68.7% (active) | -92.5% (active) | -72.9% (active)
Cc1ccc2c(-c3nnc(N)s3)cc(=O)oc2c1C | 95.5% | 97.5% | 98.5% | 101% | 102% | 106% | 102% | 104% | 92.4% | 119%
CCOC(=O)C#Cc1c(C(=O)OCC)nnn1Cc1ccc(C(F)(F)F)cc1 | 97.9% | 71.9% | 93.4% | 103% | 95.8% | 65.5% | -15.1% (active) | 95.8% | 43.6% | 17.2%
CN1CCN(Cc2ccc(NC(=O)c3cncc(C#Cc4cnc5ccc(Cl)nn45)c3)cc2C(F)(F)F)CC1 | -29.5% (active) | -58.3% (active) | -14.2% (active) | -15.7% (active) | -47.3% (active) |  | -12.8% (active) | 4.24% (active) | -53% (active) | -46.1% (active)
Cc1ccc(S(=O)(=O)c2nc(-c3ccccc3)oc2Sc2nc3ccccc3s2)cc1 | 20.9% | 48.6% | 94% | 97.1% | 68.1% |  | 54.1% | 101% | 35.3% | 102%
N#C/C(=C\C=C\c1ccc(-c2cc(Cl)ccc2Cl)o1)c1nc2ccccc2s1 | 83.7% | 78.3% | 95% | 87.7% | 103% |  | 94.4% | 99.4% | 102% | 
O=S1(=O)C=C(c2ccccc2)C(c2ccccc2)=C1 | 60.1% | 44.7% | 90.8% | 54.3% | 36.5% |  | -70.7% (active) | 70.9% | 3.9% (active) | -88.5% (active)
O=C(CCl)NNc1nccc(Nc2ccc(S(=O)(=O)Nc3ccncc3)cc2)n1 | 40.5% | 70.8% | 64.4% | 83.2% | 27.9% |  | -42.9% (active) | 71.5% | 24.1% | 82.2%
Cc1ccc(C(=O)Nc2cccc(C#Cc3cccc4[nH]nc(N)c34)c2)cc1C(F)(F)F | 51.8% | 55.8% | 79.2% | 58.7% | 75.6% |  | 60.2% | 67.5% | 62.6% | 40.2%
